The results in this text go back to PubChem BioAssay (NCATS).

Where “and” joins values, the source holds several entries; their conditions need not be identical. Equal values may be shown once. Results filed as inconclusive are left out. Unmarked numbers belong to inactive results. Calls of active or inactive are those of the source. Calls follow the shape of the dose curve; as a rule, active = well fitted curve in the direction sought with a large enough effect; inconclusive = small, poorly fitted or top-dose-only effect, or another doubt; inactive = no such curve, though single readings can be large; an effect the other way counts as inactive or inconclusive.

Assay [1] is described as follows: qHTS Assay for Identifying Gametocytocidal Compounds (AID 743244).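 As to max response: actives lower the fluorescent signal which means gametocytes are killed.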 To be noted: P. falciparum 3D7 stage III-V gametocytes, alamarBlue, 72 h; max response: hits give low values. Summed up: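 Stage III-V P. falciparum 3D7 gametocytes, 20,000 per well, were exposed to compounds for 72 h at 37C, 5% CO2. AlamarBlue was then added for 24 h and viability was read as fluorescence at Ex 525/Em 598 nm.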
For orientation: In qHTS, concentration-response curves come from the screen itself.

The nature of assay [2]: qHTS assay to identify small molecule inhibitors of chordoma cells - UCH-1 (AID 1259355). Also: nearly all actives have a fitted effect of over 55% in size. As to Potency: series mostly up to about 46 µM. A digest of the protocol: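 A 48hr growth-inhibition format: each drug tested at 15 concentrations together with added auranofin, camptothecin, doxorubicin, rubitecan and topotecan, with cell viability quantified as CellTiter-Glo luminescence.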
Assay [3] in a line: qHTS assay to identify small molecule inhibitors of chordoma cells - UCH-2 (AID 1259356).
% is scaled to controls: 0 for no effect and ±100 for the full control effect; potency is read from the fitted curve at half-maximal effect.

Take `CC(=O)OCC1=C(C(=O)O)N2C(=O)[C@@H](NC(=O)Cc3ccccc3)[C@H]2SC1`: the max response in assay [1] is 7.9%. The Potency entry in assay [2] and in assay [3] was “inactive” each time.

In the case of `Cc1ccc(C(C)(C)c2ccc(C)cc2)cc1`, the max response in assay [1] is 17%. In addition, the Potency entry in assay [2] and in assay [3] was “inactive” throughout.

With `O=C(O[C@H]1CN2CCC1CC2)N1CCc2ccccc2[C@@H]1c1ccccc1`, the max response in assay [1] was 5.85%. Moreover, the Potency entry in assay [2] and in assay [3] was “inactive” in each case.

`CC[C@H](CC[C@@H](C)[C@H]1CC[C@H]2[C@@H]3CC=C4C[C@@H](O)CC[C@]4(C)[C@H]3CC[C@]12C)C(C)C`: the max response in assay [1] was 14.2%. The Potency result in assay [2] and in assay [3] was “inactive” each time.

Take `CCOC(=S)SSC(=S)OCC`: the max response in assay [1] was 0.863%. Besides, the Potency result in assay [2] and in assay [3] was “inactive” throughout.

Consider `NC(Cc1ccccc1)C(=O)O` (stereo unspecified), for which the max response in assay [1] was 3.95%. In addition, the Potency result in assay [2] and in assay [3] was “inactive” each time.

On to `Cc1cccc(C)c1NC(=O)C1CCCCN1C` (stereo unspecified), for which the max response in assay [1] was -1.88%. Besides, the Potency entry in assay [2] and in assay [3] was “inactive” in each case.

`CCCCCc1ccc(C)cc1O`: the max response in assay [1] is 3.19%. Further, the Potency entry in assay [2] and in assay [3] was “inactive” each time.

For `CO[C@H]1C=CO[C@@]2(C)Oc3c(C)c(O)c4c(O)c(cc(O)c4c3C2=O)NC(=O)/C(C)=C\C=C/[C@H](C)[C@H](O)[C@@H](C)[C@@H](O)[C@@H](C)[C@H](OC(C)=O)[C@@H]1C`, the max response in assay [1] is -6.86%. Besides, the Potency entry in assay [2] and in assay [3] was “inactive” each time.

In the case of `C(=C\c1ccncc1)/c1ccccc1`, in assay [1], the max response was 1.05% and -0.436%. For the same compound, the Potency result in assay [2] and in assay [3] was “inactive” throughout.

As to `[O]=[Bi][O]C(=O)[O][Bi]=[O]`, the max response in assay [1] is -0.353%. The Potency result in assay [2] and in assay [3] was “inactive” throughout.

Consider `C[C@@H]1C[C@H]2[C@@H]3CCC4=CC(=O)C=C[C@]4(C)[C@@]3(F)[C@@H](O)C[C@]2(C)[C@@]1(O)C(=O)COC(=O)c1cccc(S(=O)(=O)O)c1`, for which, in assay [1], the max response was 12.5%. For the same compound, the Potency result in assay [2] and in assay [3] was “inactive” each time.

Turning to `O=C(O)CCC(=O)c1ccc(-c2ccccc2)cc1`, the max response in assay [1] is 1.84%. Besides, the Potency result in assay [2] and in assay [3] was “inactive” each time.

Turning to `CSc1nc2cc(Oc3cccc(Cl)c3Cl)c(Cl)cc2[nH]1`, in assay [1], the max response was 0.358%. The Potency result in assay [2] and in assay [3] was “inactive” in each case.

`O=C1CCC(=O)N1CO`: the max response in assay [1] was -5.34%. In addition, the Potency result in assay [2] and in assay [3] was “inactive” throughout.

Consider `FC(F)(F)COCC(F)(F)F`, for which the max response in assay [1] is 3.82%. The Potency entry in assay [2] and in assay [3] was “inactive” each time.

Take `CSCCC(N)C(=O)O` (stereo unspecified): the max response in assay [1] was -5.15%. The Potency entry in assay [2] and in assay [3] was “inactive” each time.

`O=P(O)(O)OC[C@H]1O[C@](O)(COP(=O)(O)O)[C@@H](O)[C@@H]1O`: the max response in assay [1] is 2.17%. The Potency result in assay [2] and in assay [3] was “inactive” each time.

For `O=C(O)Cc1nn(Cc2ccc(Br)cc2F)c(=O)c2ccccc12`, the max response in assay [1] was -4.01%. Besides, the Potency entry in assay [2] and in assay [3] was “inactive” in each case.

Regarding `CN[C@@H]1[C@@H](O[C@H]2O[C@H](CO)[C@@H](N)[C@H](O)[C@H]2O)O[C@H]2C[C@@H](N)[C@@H](O[C@H]3[C@H](O)[C@@H](O)[C@H](N)C[C@@H]3N)O[C@@H]2[C@@H]1O`, the max response in assay [1] was 4.88%. Also, the Potency entry in assay [2] and in assay [3] was “inactive” throughout.

Take `Cc1ncc(C[n+]2csc(CCOP(=O)(O)OP(=O)(O)O)c2C)c(N)n1`: the max response in assay [1] is 0.908%. Also, the Potency entry in assay [2] and in assay [3] was “inactive” throughout.

As to `NC[C@H]1O[C@H](O[C@H]2[C@H](O)[C@@H](O[C@H]3O[C@H](CO)[C@@H](O)[C@H](N)[C@H]3O)[C@H](N)C[C@@H]2N)[C@H](O)[C@@H](O)[C@@H]1O`, the max response in assay [1] was 19.4%. Also, the Potency result in assay [2] and in assay [3] was “inactive” each time.

Consider `C=C1CC[C@H](O)C/C1=C\C=C1/CCC[C@]2(C)[C@@H]([C@H](C)CCCC(C)C)CC[C@@H]12`, for which the max response in assay [1] is 7.84%. For the same compound, the Potency result in assay [2] and in assay [3] was “inactive” in each case.

On to `OCCN1CCN(CC/C=C2/c3ccccc3Sc3ccc(Cl)cc32)CC1`, for which the max response in assay [1] was -5.02%. Moreover, the Potency result in assay [2] and in assay [3] was “inactive” throughout.

Consider `O=S(=O)(O)CCCS(=O)(=O)O`, for which the max response in assay [1] was 2.64%. The Potency result in assay [2] and in assay [3] was “inactive” in each case.

`CCCCCCOC(=O)c1cccnc1`: the max response in assay [1] was 30.2%. Also, the Potency entry in assay [2] and in assay [3] was “inactive” each time.

Regarding `CC1=CC(=C(c2ccc(N)cc2)c2ccc(N)cc2)C=CC1=N`, the Potency in assay [1] is 7.94 µM (active); in assay [2] it was 15.8 µM (active); in assay [3], 14.6 µM (active).

As to `C=CC[N@@+]12CC[C@@]34c5ccccc5N5/C=C6/[C@H]7C[C@H]8[C@@]9(CC[N@@+]8(CC=C)C/C7=C/CO)c7ccccc7N(/C=C(/[C@@H](C[C@@H]31)/C(=C\CO)C2)[C@H]54)[C@@H]69`, in assay [1], the max response was 4.55%. The Potency result in assay [2] and in assay [3] was “inactive” each time.

For `C[C@]12CCC(=O)C[C@@H]1CC[C@@H]1[C@@H]2CC[C@]2(C)C=CC[C@@H]12`, the max response in assay [1] was -3.12%. In addition, the Potency result in assay [2] and in assay [3] was “inactive” throughout.

`NC[C@H]1O[C@H](O[C@H]2[C@H](O)[C@@H](O[C@H]3O[C@H](CO)[C@@H](O)[C@H](N)[C@H]3O)[C@H](N)C[C@@H]2N)[C@H](N)C[C@@H]1O`: the max response in assay [1] is -3.45%. Also, the Potency entry in assay [2] and in assay [3] was “inactive” throughout.

`CO/N=C(\C(=O)N[C@@H]1C(=O)N2C(C(=O)[O-])=C(C[n+]3cccc4c3CCC4)CS[C@H]12)c1csc(N)n1`: the max response in assay [1] was 15.5%. In addition, the Potency result in assay [2] and in assay [3] was “inactive” throughout.

In the case of `C=C[C@]1(C)C[C@@H](OC(=O)CSCCN(CC)CC)[C@]2(C)[C@H](C)CC[C@]3(CCC(=O)[C@H]32)[C@@H](C)[C@@H]1O`, in assay [1], the max response is -4.45%. Also, the Potency entry in assay [2] and in assay [3] was “inactive” each time.
